High-throughput results from PubChem.
PLK1 kinase inh – PLK1 (human) kinase inhibition; P53350; recombinant PLK1 kinase, TR-FRET peptide phosphorylation; inhibition, % at 10 µM; 0.53% of 97,000 active; AID 619;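 active means inhibition of 50% or more in the single-concentration screen; inactive means inhibition below 50%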;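 further: 0% = DMSO max control and 100% = H-89 dihydrochloride min control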
PLK1 PBD inh – inhibitors of human Plk1 polo box domain binding | Plk1 PBD phosphopeptide binding, fluorescence polarization | AID 693 | inhibition, %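 (tested at about 20 µM)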 | 0.13% of 97,000 active | P53350; in the data active means inhibition above about 34%, passing the limit was not always enough
CYP2C19 act – increases human CYP2C19 enzyme activity; P33261; recombinant CYP2C19, luciferin-H EGE luminescence; stronger effect = higher value; 0 = fully inhibited enzyme, 1 = untreated enzyme; activation factor at 5 µM; 96,000 tested, under 10 active;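 active means activation factor of at least 2 at 5 µM in the primary screen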;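 further: 0 = wells with 2.5 mM tranylcypromine and 1 = vehicle-only wells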
CYP2C9 activ – increases human cytochrome P450 2C9 activity. P11712. 1.4% of 96,000 active. recombinant CYP2C9, luciferin-H conversion, luminescence; stronger effect = higher value; factor 1 = untreated enzyme, 0 = blocked. activation factor at 5 µM. AID 1024;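 active means activation factor of 2 or more for CYP2C9 at a 5 µM dose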;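 further: 0 = sulfaphenazole-blocked wells and 1 = vehicle-only wells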
Target sequence (P11712 whole entry, looked up): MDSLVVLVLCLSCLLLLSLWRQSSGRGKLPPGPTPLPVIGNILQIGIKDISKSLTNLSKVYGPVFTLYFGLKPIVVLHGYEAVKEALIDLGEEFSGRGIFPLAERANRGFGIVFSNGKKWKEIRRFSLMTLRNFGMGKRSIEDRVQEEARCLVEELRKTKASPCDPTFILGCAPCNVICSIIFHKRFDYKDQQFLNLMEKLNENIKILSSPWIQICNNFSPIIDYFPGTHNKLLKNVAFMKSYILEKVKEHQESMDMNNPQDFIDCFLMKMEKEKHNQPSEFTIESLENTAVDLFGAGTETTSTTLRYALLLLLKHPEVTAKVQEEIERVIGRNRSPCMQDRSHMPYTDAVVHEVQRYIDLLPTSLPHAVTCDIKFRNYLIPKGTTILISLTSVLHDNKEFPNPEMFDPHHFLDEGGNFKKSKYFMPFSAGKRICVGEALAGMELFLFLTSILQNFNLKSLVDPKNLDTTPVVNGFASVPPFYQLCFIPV
CYP2C9 inh – inhibitors of human CYP2C9. P11712. CYP2C9 Supersomes, luciferin-H conversion, luminescence. inhibition, % at 5 µM. 20% of 96,000 active;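 active means blocking of liver enzyme CYP2C9 beyond about 50% at 5 µM, limit read from the data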
CYP2C19 inh – inhibitors of human CYP2C19. P33261. CYP2C19 Supersomes, luciferin-H EGE luminescence, 30 min. inhibition, % at 5 µM. 21% of 96,000 active;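 active means CYP2C19 inhibition above a set limit at 5 µM in the primary screen, cut at about 50% in these data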;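 further: plate controls were negative control wells for no effect and 2.5 mM tranylcypromine positive control for full effect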
* hit, by the source's call. This is a sample that favours compounds with a hit; in the whole collection about 28% have one here.

O=C(CN1CCC(n2nnc3ccccc32)CC1)Nc1ccc2c(c1)CCC2 was read as PLK1 kinase inh -9.2, PLK1 PBD inh -18.0, CYP2C19 act 0.3, CYP2C9 activ 0.4, CYP2C9 inh 62.0* and CYP2C19 inh 67.5*.
`COCCNC(=O)c1ccc2c(=O)n(Cc3ccco3)c(SCC(=O)NC3CCCCC3)nc2c1` gave PLK1 kinase inh -9.0, PLK1 PBD inh 19.8, CYP2C19 act 0.7, CYP2C9 activ 0.8, CYP2C9 inh 24.1 and CYP2C19 inh 29.8.
O=c1c2ccccc2c(/C=N/n2cnnc2)c(O)n1-c1ccccc1F was read as CYP2C19 act 1, CYP2C9 activ 0.4, CYP2C9 inh 58.3* and CYP2C19 inh -2.6.
For COc1ccc(-n2c(Cn3c(=O)sc4ccccc43)nnc2SCC(=O)N2CCOCC2)cc1 the results were PLK1 kinase inh -1.8, PLK1 PBD inh 18.9, CYP2C19 act 1, CYP2C9 activ 0.8, CYP2C9 inh 24.4 and CYP2C19 inh -3.2.
Cn1c(=O)n(C)c2cc(S(=O)(=O)Nc3ccccc3O)ccc21 was read as PLK1 kinase inh -16.4, PLK1 PBD inh 1.7, CYP2C19 act 0.2, CYP2C9 activ 0.4, CYP2C9 inh 58.6* and CYP2C19 inh 82.9*.
Screening O=C(Nc1nccs1)C(NS(=O)(=O)c1ccc(Br)s1)c1ccccc1 (stereo not given) returned PLK1 kinase inh -8.9, PLK1 PBD inh 19.0, CYP2C19 act 0.6, CYP2C9 activ 0.4, CYP2C9 inh 62.3* and CYP2C19 inh 37.7.
`O=c1c2ccccc2c(C=NCCO)c(O)n1-c1ccccc1` gave PLK1 kinase inh -4.8, PLK1 PBD inh -1.1, CYP2C19 act 1, CYP2C9 activ 0.9, CYP2C9 inh 6.3 and CYP2C19 inh -1.9.
COc1ccc(NC(=O)C2CCC(CNc3c(N4CCC(C)CC4)c(=O)c3=O)CC2)cc1OC (stereo not given) was read as PLK1 kinase inh 4.2, PLK1 PBD inh 1.6, CYP2C19 act 0.9, CYP2C9 activ 0.6, CYP2C9 inh 41.7 and CYP2C19 inh 12.6.
For Cc1ccc(C)c(S(=O)(=O)N2CCN(CC(=O)NC(=O)NCc3ccccc3)CC2)c1 the results were PLK1 kinase inh -10.6, PLK1 PBD inh -11.0, CYP2C19 act 0.8, CYP2C9 activ 2.2*, CYP2C9 inh -123.1 and CYP2C19 inh 21.2.
For Cn1nnnc1SCc1nnc(-c2ccc(Cl)cc2)o1 the results were PLK1 kinase inh -15.9, PLK1 PBD inh 4.4, CYP2C19 act 0.2, CYP2C9 activ 0.9, CYP2C9 inh 13.5 and CYP2C19 inh 77.6*.
Cc1ccc(C)c(N(C(=O)CS(=O)CC(=O)Nc2ccc3c(c2)OCO3)C(C)C(=O)NC2CCCC2)c1 (stereo not given) was read as PLK1 kinase inh -9.1 and PLK1 PBD inh 12.9.
CC(C)NC(=S)N/N=C1\CCCCC1C1CCCCC1 (stereo not given) was read as PLK1 kinase inh -1.3, PLK1 PBD inh -4.6, CYP2C19 act 0.4, CYP2C9 activ 0.2, CYP2C9 inh 80.5* and CYP2C19 inh 62.9*.
COc1ccc(CC(NC(C)=O)C(=O)NC2CCN(C(=O)NCc3ccccc3)CC2)cc1OC (stereo not given) was read as PLK1 kinase inh 1.5, PLK1 PBD inh 16.2, CYP2C19 act 1, CYP2C9 activ 0.9, CYP2C9 inh 7.8 and CYP2C19 inh -4.0.
For CCN1C(=O)/C(=C/c2cccs2)N(C)C1=S the results were PLK1 kinase inh -4.4, PLK1 PBD inh 17.5, CYP2C19 act 0.3, CYP2C9 activ 0.5, CYP2C9 inh 50.7* and CYP2C19 inh 67.1*.
For CCN1C(=O)C(Cc2nc3ccccc3c(=O)n2-c2ccccc2)c2ccccc21 (stereo not given) the results were PLK1 kinase inh -4.7, PLK1 PBD inh -20.6, CYP2C19 act 0.7, CYP2C9 activ 0.6, CYP2C9 inh 42.1 and CYP2C19 inh 35.0.
CCCOc1ccc(C(=O)NNC(=S)NC(=O)c2cc(-c3ccccc3)nc3ccccc23)cc1 was read as PLK1 kinase inh -5.2, PLK1 PBD inh 29.0, CYP2C19 act 0.8, CYP2C9 activ 0.5, CYP2C9 inh 47.3 and CYP2C19 inh 16.7.
COC(=O)c1ccc(C2C(Oc3ccccc3)C(=O)N2CCc2ccc(F)cc2)cc1 (stereo not given) was read as PLK1 kinase inh -8.6, PLK1 PBD inh 8.4, CYP2C19 act 1.1, CYP2C9 activ 0.9, CYP2C9 inh 8.4 and CYP2C19 inh -7.4.
Screening COC(=O)c1ccc(CSc2nc(-c3ccc(OC)cc3)nc3c2c(=O)n(C)c(=O)n3C)o1 returned PLK1 kinase inh -17.2 and PLK1 PBD inh 12.6.
